According to article PMC13541613, “GHT-SELEX demonstrates unexpectedly high intrinsic sequence specificity and complex DNA binding of many human transcription factors”:

Each sequence was assayed against ZNF721 full-length (Homo sapiens, UniProt Q8TF20-2 1-923) (assay: HT-SELEX; 20 mM HEPES pH 7, 140 mM KCl, 5 mM NaCl, 1 mM K2HPO4, 2 mM MgSO4, 100 uM EGTA, ZnSO4, 0.1% Tween20; room temperature, 1 h; high values mean tight binding). Conditions: protein: ivt; tags: eGFP (N-terminal); dsDNA, one strand shown.
Method in brief: (§1)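 The binding signal is a relative k-mer count in selected reads, and higher values mean tighter binding. To obtain these reads, bead-bound tagged transcription factor (full-length or DNA-binding-domain fragment, produced in HEK293 lysate or cell-free extract) was mixed with a randomized 40-base DNA library for 1 h at room temperature in low-stringency HEPES/KCl buffer with Tween20. Bound DNA was recovered by washing and heat elution, PCR-amplified through successive cycles and sequenced on Illumina (~3 million 60 bp reads per sample).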

Sequence of ZNF721 full-length (Q8TF20 other isoform, or with tags, fused parts or gaps): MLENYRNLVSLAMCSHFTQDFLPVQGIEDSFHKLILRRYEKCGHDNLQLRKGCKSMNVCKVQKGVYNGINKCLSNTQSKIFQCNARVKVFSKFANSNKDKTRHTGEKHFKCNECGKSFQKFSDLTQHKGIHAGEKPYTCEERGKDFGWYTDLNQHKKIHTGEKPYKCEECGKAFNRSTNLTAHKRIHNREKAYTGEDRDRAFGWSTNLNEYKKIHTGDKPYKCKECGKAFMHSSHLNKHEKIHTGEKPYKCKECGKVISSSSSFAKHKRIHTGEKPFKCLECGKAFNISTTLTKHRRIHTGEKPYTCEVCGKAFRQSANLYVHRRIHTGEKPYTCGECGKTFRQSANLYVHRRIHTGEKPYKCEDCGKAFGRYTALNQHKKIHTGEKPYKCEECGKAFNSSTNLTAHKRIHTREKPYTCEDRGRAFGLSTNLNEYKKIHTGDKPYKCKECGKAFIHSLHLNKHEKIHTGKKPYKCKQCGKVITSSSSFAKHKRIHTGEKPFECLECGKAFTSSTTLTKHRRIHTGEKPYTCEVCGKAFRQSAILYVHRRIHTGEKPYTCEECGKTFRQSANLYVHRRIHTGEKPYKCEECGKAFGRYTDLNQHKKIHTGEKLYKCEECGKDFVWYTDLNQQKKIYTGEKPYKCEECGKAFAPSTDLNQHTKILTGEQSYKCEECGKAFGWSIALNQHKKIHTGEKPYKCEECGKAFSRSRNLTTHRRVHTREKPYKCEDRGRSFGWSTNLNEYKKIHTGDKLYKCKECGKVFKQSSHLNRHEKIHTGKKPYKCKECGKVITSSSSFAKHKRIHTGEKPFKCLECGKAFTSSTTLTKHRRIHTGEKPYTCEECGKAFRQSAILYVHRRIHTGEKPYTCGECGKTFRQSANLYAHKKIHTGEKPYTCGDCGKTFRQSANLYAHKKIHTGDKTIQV

Sequence	binding signal [relative 10-mer count]
AACAGCGTAC	0.19
CAGCATCTCC	0.126
AACGCTGCTT	0.207
GCAACACTGC	0.135
ACAAAAACAG	0.13
AAACAGTGTT	0.338
CACAAAACAG	0.147
AAACGAACAG	0.126
AAAGAAACAG	0.126
ACAGCATGAC	0.209
CACTGTTTTC	0.15
AAAACAGCGG	0.134
AAAACAGTAC	0.126
ACAGTGTCTC	0.106
AAAAACAGTC	0.149
AAGCAGTGTC	0.13
AAAAACAGGA	0.104
CAGCGTTTCC	0.342
GCTGTTTTTA	0.135
GAAACACTGC	0.118

Sequence	binding signal [relative 10-mer count]
CGAAAACAGC	0.167
AAAAACAGGG	0.283
CTGTTTTTTC	0.357
AGACACTGCT	0.109
AAAAACAGTG	0.406
ACAGCGTATC	0.232
ACAGGGTATC	0.137
ATAAAACAGC	0.158
CAGTGTTTCC	0.252
CAAAAAACAG	0.386
AAACAGGGTA	0.175
ATGCTGTTTC	0.143
AACAGCATAT	0.118
AAGAAAACAG	0.177
CAGCATATCC	0.162
CAAAAACAGC	0.163
AAAAACAGCC	0.167
AAAAAGCAGG	0.195
AACAAAGCAG	0.243
CAAAGCAGCA	0.112

The sequences below were run against ZNF721 DBD2 (Homo sapiens, UniProt Q8TF20-2 395-923) in the same assay as above. Conditions: protein: ivt; tags: eGFP (N-terminal); dsDNA, one strand shown.
Method in brief: as §1

Sequence of ZNF721 DBD2 (Q8TF20 383-911): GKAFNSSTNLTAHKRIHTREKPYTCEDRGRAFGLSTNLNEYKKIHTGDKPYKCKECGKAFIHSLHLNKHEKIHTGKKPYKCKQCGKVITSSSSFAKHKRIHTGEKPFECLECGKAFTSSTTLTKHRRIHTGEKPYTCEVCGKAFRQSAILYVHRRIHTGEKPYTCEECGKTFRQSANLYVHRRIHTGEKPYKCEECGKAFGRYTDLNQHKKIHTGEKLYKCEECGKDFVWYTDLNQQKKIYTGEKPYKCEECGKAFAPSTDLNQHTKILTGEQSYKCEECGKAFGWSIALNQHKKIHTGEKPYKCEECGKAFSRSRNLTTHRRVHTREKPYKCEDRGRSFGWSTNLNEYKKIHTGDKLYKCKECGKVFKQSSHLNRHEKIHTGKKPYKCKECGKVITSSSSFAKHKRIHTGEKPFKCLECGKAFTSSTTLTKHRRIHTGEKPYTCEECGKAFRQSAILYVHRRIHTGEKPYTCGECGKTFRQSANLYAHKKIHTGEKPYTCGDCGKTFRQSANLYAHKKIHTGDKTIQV

Sequence	binding signal [relative 10-mer count]
AACAGCGTAC	0.275
CAGCATCTCC	0.214
AACGCTGCTT	0.327
GCAACACTGC	0.238
ACAAAAACAG	0.173
AAACAGTGTT	0.546
CACAAAACAG	0.156
AAACGAACAG	0.0771
AAAGAAACAG	0.119
ACAGCATGAC	0.295
CACTGTTTTC	0.248
AAAACAGCGG	0.189
AAAACAGTAC	0.166
ACAGTGTCTC	0.236
AAAAACAGTC	0.169
AAGCAGTGTC	0.151
AAAAACAGGA	0.113
CAGCGTTTCC	0.861
GCTGTTTTTA	0.204
GAAACACTGC	0.188

Sequence	binding signal [relative 10-mer count]
CGAAAACAGC	0.261
AAAAACAGGG	0.337
CTGTTTTTTC	0.365
AGACACTGCT	0.127
AAAAACAGTG	0.517
ACAGCGTATC	0.371
ACAGGGTATC	0.2
ATAAAACAGC	0.214
CAGTGTTTCC	0.641
CAAAAAACAG	0.495
AAACAGGGTA	0.22
ATGCTGTTTC	0.178
AACAGCATAT	0.181
AAGAAAACAG	0.222
CAGCATATCC	0.216
CAAAAACAGC	0.251
AAAAACAGCC	0.172
AAAAAGCAGG	0.172
AACAAAGCAG	0.29
CAAAGCAGCA	0.132
